This note sets out measurements from PubChem BioAssay (NCATS).

Results filed as inconclusive are left out. Calls of active or inactive are those of the source. Calls come from the whole dose curve; as a rule, active = well fitted cell-killing curve with a large enough effect; inconclusive = small, poorly fitted or top-dose-only effect, or effect the other way; inactive = no such curve, though single readings can be large or run the other way.
Potency is the fitted concentration of half-maximal effect.

The assay in a line: qHTS of pediatric cancer cell lines to identify multiple opportunities for drug repurposing: Confirmatory screen for Saos-2 cells (AID 1347127). Note: nearly all actives have a fitted effect of over 60% in size. The settings on record: Saos-2 osteosarcoma cell viability; series mostly up to 45.9 µM; activity change, negative = cytotoxic: at the top concentration. An excerpt:
Drug repurposing or repositioning has been offered as a strategy for drug development in oncology programs. This approach has special potential for childhood cancers and other rare or orphan diseases, where the expected return on new drug development has been a disincentive to pharmaceuticals.
In this project we exploit the poly-pharmacology of drugs to discover new indications via phenotypic screening of a panel of 19 well-characterized cell lines derived from solid tumors seen in children and adolescents. The goal is to identify approved drugs with previously unrecognized anticancer properties that has the potential to reveal new mechanisms and biological processes involved in carcinogenesis or drug resistance. We employed a titration-based paradigm (quantitative high-throughput screening or qHTS), where all compounds were tested at multiple concentrations for their effect on cell viability. Concentration-response curves (CRCs) were derived directly from the primary screen, and both potency and efficacy values were used to identify compounds with robust bioactivity profiles. We screened the NIH Chemical Genomics Center (NCGC) Pharmaceutical Collection (NPC) and Mechanism Interrogation Plate (MIPE) small molecule collections of approved and investigational compounds against these cell lines; and measured metabolically active cells after 48 hours of compound treatment as a proxy for cell viability.
Assay Submitter: Nathalia J. Martinez, National Center for Advancing Translational Sciences, National Institutes of Health, Rockville, MD, USA; email: natalia.martinez@nih.gov
[1] Shen, M et al. Quantitative high-throughput phenotypic screening of pediatric cancer cell lines identifies multiple opportunities for drug repurposing. Oncotarget 2017 Dec 19;9(4):4758-4772. PMID 29435139.
The cells were obtained from University of North Carolina (UNC), Pediatric Preclinical Testing Program (PPT), and Coriell Institute (CI).
qHTS cell viability assay:
Cells were assayed in growth media at a density of 500-1,000 cells/well. Five microliters of cells were dispensed into 1,536-well, white, solid-bottom, TC-treated plates (Greiner Bio One) using a multidrop dispenser and incubated at 37 degrees C, 5% CO2, under a humidified atmosphere for 5 hours. Twenty-three nanoliters of compounds and controls (neutral control DMSO or positive control bortezomib at final concentration of 2.3 µM) were subsequently transferred by Kalypsys pintool. For primary screens, the MIPE collection was tested at 11-point dilutions (final concentrations range from 0.78 nM to 46 µM) and the NPC collection at 8-point dilutions (final concentrations range from 0.59 nM to 46 µM). Compounds tested in follow-up screens were assayed at 11-point dilutions. Cells were incubated for 48 hours, followed by addition of 3 µL of CellTiter-Glo (Promega). After a 15 min incubation at room temperature, samples were analyzed for luminescence intensity using a ViewLux High-throughput CCD imager equipped with clear filters.
On to `CCN[C@@H]1C[C@H](N)[C@@H](OC2OC(CN)=CCC2N)[C@H](O)[C@H]1O[C@H]1OC[C@](C)(O)[C@H](NC)[C@H]1O` (stereo not given in full), for which the activity change, negative = cytotoxic is 11.1% [at 0.556 µM] (inactive).
Consider `O=C(CCCN1CC=C(n2c(=O)[nH]c3ccccc32)CC1)c1ccc(F)cc1`, for which the “activity change, negative = cytotoxic” value was -4.57% (inactive).
For `COc1ccc(C(=O)c2ccccc2)c(O)c1`, the “activity change, negative = cytotoxic” value was 5.07% (inactive).
As to `C[C@H]1O[C@@H](O[C@H]2CC[C@@]3(C)[C@H](CC[C@@H]4[C@@H]3C[C@@H](O)[C@]3(C)[C@@H](C5=CC(=O)OC5)CC[C@]43O)C2)C[C@H](O)[C@@H]1O[C@H]1C[C@H](O)[C@H](O[C@H]2C[C@H](O)[C@H](O[C@@H]3O[C@H](CO)[C@@H](O)[C@H](O)[C@H]3O)[C@@H](C)O2)[C@@H](C)O1`, the Potency is 928 nM (active).
For `C[C@@]12C(=O)OC(=O)[C@]1(C)C1CCC2O1`, the Potency is 2930 nM (active).
Regarding `CCN(CC)CCOc1ccc2c(c1)C(=O)c1cc(OCCN(CC)CC)ccc1-2`, the “activity change, negative = cytotoxic” value was -19.2% (inactive).
For `Nc1nc(Cl)nc2c1ncn2[C@@H]1O[C@H](CO)[C@@H](O)[C@@H]1F`, the Potency is 465 nM (active).
As for `CCCCCCCCCCCCOCCOCCOCCOCCOCCOCCOCCOCCOCCO`, the “activity change, negative = cytotoxic” value was 0.571% (inactive).
As to `CCN1/C(=C/C=C/c2sc3ccccc3[n+]2CC)Sc2ccccc21`, the Potency was 4140 nM (active).
As for `CCCCCCCCCCC[C@@H](C[C@@H]1OC(=O)[C@H]1CCCCCC)OC(=O)[C@H](CC(C)C)NC=O`, the “activity change, negative = cytotoxic” value was -6.53% (inactive).
